The text below walks through data of PubChem BioAssay (EPA / NIEHS).

Where “and” joins values, the source holds several entries; their conditions need not be identical. Identical values can stand only once. A structure can be active in one record and inactive in another. Calls of active or inactive are those of the source. The calls were made as follows: active = hit-call score of the fitted dose curve at least 0.9, where 1 is the maximum; inactive = score below 0.9.

A word on the AC50: it is the midpoint of the concentration-response curve, whichever way the signal moves.

Read-out in this test: CD40, CD40 (gene 958)
Kind of test: BSK_SAg_CD40: BioMAP Diversity Plus: SAg Assay for CD40 Biomarker Activity (AID 2283088). The note with it: primary human HUVEC with PBMC; actives raise or lower the signal. As for the experimental part: BSK_SAg is a cell-based, multiplexed-readout assay that uses umbilical vein endothelium and peripheral blood mononuclear cells, a human vascular primary cell co-culture, with measurements taken at 24 hours after chemical dosing in a 96-well plate.BSK_SAg_CD40 is one of 10 assay component(s) measured or calculated from the BSK_SAg assay. It is designed to make measurements of enzyme-linked immunosorbent assay, a form of binding reporter, as detected with fluorescence intensity signals by Enzyme-linked immunosorbent assay technology.Data from the assay component BSK_SAg_CD40 was analyzed into 1 assay endpoint. This assay endpoint, BSK_SAg_CD40, was analyzed with bidirectional fitting relative to DMSO as the negative control and baseline of activity. Using a type of binding reporter, gain or loss-of-signal activity can be used to understand changes in the signaling as they relate to the gene CD40. Furthermore, this assay endpoint can be referred to as a primary readout, because this assay has produced multiple assay endpoints where this one serves a signaling function. To generalize the intended target to other relatable targets, this assay endpoint is annotated to the cytokine intended target family, where the subfamily is inflammatory factor.
The levels of cell surface (or secreted, indicated by the prefix "s") biomarker endpoints were measured by ELISA. Overt cytotoxicity to cells in confluent adherent cultures (all systems other than the BT system) was assessed by measuring total protein levels using sulforhodamine B (SRB) staining in parallel cultures at the time of biomarker measurements, indicated as SRB endpoints. For proliferation assays for adherent cell types, individual cell types are cultured at sub-confluence and relative cell numbers quantified by SRB staining at time points optimized for each system (48 h: 3C and CASM3C systems; 72 h: BT and HDF3CGF systems; 96 h: SAg system). SRB was performed by staining cells with 0.1% SRB after fixation with 10% TCA and reading wells at 560 nm.Viability and proliferation of PBMC (T cells) was quantified by Alamar Blue reduction for the SAg and BT systems. For PBMC viability (referred to as PBMC Cytotoxicity within the assay endpoint names), cells were plated (75,000/well in a 96-well plate) and then chemical samples added for 1 h before addition of activators, SEB and TSST-1 (20 ng/mL final concentration each). Cells were incubated for 90 h. Then, Alamar Blue (20 uL/well) (Invitrogen, Cat DAL1100) was added for 6 h, and the plates were read with a fluorescence microplate reader at 546/580 nm (excitation/emission). For PBMC proliferation, cells were plated and activated as above but incubated for only 16 h prior to addition of Alamar Blue. Plates were read after 6 h.
On to `O=[N+]([O-])c1ccc2c3c(cccc13)CC2`, for which the result was inactive.

As to `ClC1(Cl)C2(Cl)C3(Cl)C4(Cl)C(Cl)(Cl)C5(Cl)C3(Cl)C1(Cl)C5(Cl)C24Cl` (stereo not given), the result was inactive.

Take `C[C@@H]1C[C@@H]([C@H](O)CC2CC(=O)NC(=O)C2)C(=O)[C@@H](C)C1`: the concentration at half-maximal activity (AC50) is 2.6 µM (active).

With `CCN1CCC2(CC1)COc1cc3c(cc12)N(C(=O)c1ccc(-c2ccc(-c4nnc(C)o4)cc2C)cc1)CC3`, the AC50 is 18.7 µM (active).

As to `COC(=O)Cc1ccccc1`, the AC50 was 31.3 µM (active) and the result was inactive.

Consider `O=C(O)C(Cl)(Cl)Cl`, for which the outcome was inactive.

On to `Cc1ccccc1N`, for which the outcome was inactive.

For the compound `COc1cc(-c2ccc(N)c(OC)c2)ccc1N`, the result was inactive.

Consider `CN(C)N=O`, for which the outcome was inactive.

Regarding `O=C(O)C(F)(F)C(F)(F)C(F)(F)C(F)(F)C(F)(F)C(F)(F)F`, the result was inactive.

In the case of `Nc1cccc2ccccc12`, the result was inactive.

On to `COC[C@H](C)N(C(=O)CCl)c1c(C)csc1C`, for which the outcome was inactive.

For `BrCCBr`, the result was inactive.

As to `O=C(O)C(F)(F)C(F)(F)C(F)(F)C(F)(F)C(F)(F)C(F)(F)C(F)(F)C(F)(F)C(F)(F)C(F)(F)F`, the concentration at half-maximal activity (AC50) is 29.2 µM (active) and 5.41 µM (active) and 5.27 µM (active).

Turning to `COC(=O)c1sccc1S(=O)(=O)NC(=O)Nc1nc(C)nc(OC)n1`, the outcome was inactive.

Turning to `CCC(C)(C)c1ccc(O)c(C(C)(C)CC)c1`, the AC50 is 13 µM (active).

For `Nc1ncc([N+](=O)[O-])s1`, the outcome was inactive.

With `CC(C)c1ccc(CO)cc1`, the outcome was inactive.

As for `CC(=O)C(Cl)C(=O)N(C)C` (stereo not given), the AC50 was 20 µM (active).

As for `CCOP(=S)(OCC)SCSP(=S)(OCC)OCC`, the result was inactive.

Consider `COP(=S)(OC)Oc1ccc(S(=O)(=O)N(C)C)cc1`, for which the outcome was inactive.

As for `C=CC(=O)OCCCCCC(C)C`, the result was inactive.

Consider `CC(C)(C)CC(C)(C)c1ccc(O)cc1`, for which the AC50 is 7.96 µM (active).

Regarding `O=C(O)CCC(F)(C(F)(F)F)C(F)(F)F`, the outcome was inactive.

As to `ClC(Cl)=C(Cl)C(Cl)=C(Cl)Cl`, the outcome was inactive.

Take `O=C(OC1CCCCC1)c1ccccc1C(=O)OC1CCCCC1`: the AC50 is 20.9 µM (active).

Take `COP(=S)(OC)Oc1ccc(Sc2ccc(OP(=S)(OC)OC)cc2)cc1`: the AC50 was 14.8 µM (active).

As for `Oc1cccc2cccnc12`, the result was inactive.

Consider `NC(=O)O`, for which the outcome was inactive.

Turning to `Oc1c(I)cc(I)cc1I`, the AC50 was 25.3 µM (active).

For the compound `CC(C)(OO)c1ccccc1`, the result was inactive.

As for `COc1cc(OC)nc(NC(=O)NS(=O)(=O)c2ncccc2C(=O)N(C)C)n1`, the outcome was inactive.

As to `CCCCC(CC)CO[N+](=O)[O-]` (stereo not given), the outcome was inactive.

For `O=Cc1cccc(Oc2ccccc2)c1`, the result was inactive.

Turning to `CCCCCCCCc1ccc(O)cc1`, the AC50 was 32.2 µM (active).

As for `CC1(C)Cc2cccc(O)c2O1`, the outcome was inactive.

Take `CCNc1nc(NC(C)(C)C)nc(SC)n1`: the result was inactive.

`CCOP(=S)(OCC)Oc1ccc(S(C)=O)cc1` (stereo not given): the outcome was inactive.

Turning to `CCC(=O)C(CC(C)N(C)C)(c1ccccc1)c1ccccc1` (stereo not given), the result was inactive.
